Data taken from PubChem BioAssay AID1159580 (chemical genetic matrix, 2015).
In all, about 5,500 compounds went through this assay and about 2,000 (36%) were called active. About 18% were inconclusive and are not listed. Rule as the data show it: active = normalized growth mostly below about 0.91 (no sharp cut-off); inconclusive = no clear call, values can overlap the other calls; inactive = mostly above about 0.92. The list shows a part of the results.

Assay: chemical genetic growth profiling, strain panel (AID 1159580);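 also: tested at 20 µM; growth read once vehicle control cultures reached saturation at 30 °C; 1 = growth at the plate median or of vehicle wells; lower values mean less growth of the strain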
Settings: S. cerevisiae deletion strains, growth OD
[1] = locus YDL101C, strain DUN1, stronger effect = lower value
[2] = locus YHR030C, strain SLT2, stronger effect = lower value

Measured: normalized growth

CCOC(=O)COc1ccc2c(c1)OC(C)(C)CC2=O
inactive: locus YAL013W, strain DEP1, stronger effect = lower value 0.998 | locus YBR229C, strain ROT2, stronger effect = lower value 0.994 | locus YCL061C, strain MRC1, stronger effect = lower value 0.964 | [1] 0.993 | locus YDL134C, strain PPH21, stronger effect = lower value 1.01 | locus YDR150W, strain NUM1, stronger effect = lower value 0.872 | locus YEL061C, strain CIN8, stronger effect = lower value 1.01 | locus YGR078C, strain PAC10, stronger effect = lower value 1 | locus YGR229C, strain SMI1, stronger effect = lower value 1.01 | [2] 0.947 | locus YHR087W, strain rtc3, stronger effect = lower value 0.976 | locus YJR043C, strain POL32, stronger effect = lower value 0.994 | locus YJR075W, strain HOC1, stronger effect = lower value 0.974 | locus YLR039C, strain RIC1, stronger effect = lower value 1.05 | locus YLR058C, strain SHM2 (second series), stronger effect = lower value 1 | locus YLR085C, strain ARP6, stronger effect = lower value 0.965 | locus YLR262C, strain YPT6, stronger effect = lower value 1.02 | locus YML094W, strain GIM5, stronger effect = lower value 1.02 | locus YMR219W, strain ESC1, stronger effect = lower value 0.988 | locus YMR263W, strain SAP30, stronger effect = lower value 1.01 | locus YMR307W, strain GAS1, stronger effect = lower value 0.986 | locus YNL128W, strain TEP1, stronger effect = lower value 1.01 | locus YNL153C, strain GIM3, stronger effect = lower value 0.966 | locus YNL298W, strain CLA4 (second series), stronger effect = lower value 1.01 | locus YNL322C, strain KRE1, stronger effect = lower value 1 | locus YNR030W, strain Alg12, stronger effect = lower value 1 | locus YPL055C, strain LGE1, stronger effect = lower value 0.849 | locus YPL241C, strain CIN2, stronger effect = lower value 0.953 | locus YPR135W, strain CTF4, stronger effect = lower value 1.03

Cc1oc2c(F)c(F)c(F)c(F)c2c1C(=O)ONC(N)c1ccc(OS(=O)(=O)N(C)C)cc1 (stereo not given)
inactive: locus YAR019C, strain CDC15, stronger effect = lower value 0.958 | locus YBL105C, strain PKC1, stronger effect = lower value 0.963 | locus YBR135W, strain CKS1, stronger effect = lower value 0.971 | locus YBR136W, strain MEC1, stronger effect = lower value 0.958 | locus YBR160W, strain CDC28, stronger effect = lower value 0.976 | locus YDL017W, strain CDC7, stronger effect = lower value 0.973 | locus YDL028C, strain MPS1, stronger effect = lower value 0.959 | [1] 0.985 | locus YDL108W, strain KIN28, stronger effect = lower value 0.978 | locus YDL132W, strain cdc53, stronger effect = lower value 0.982 | locus YDL214C, strain PRR2, stronger effect = lower value 0.969 | locus YDR052C, strain DBF4, stronger effect = lower value 0.971 | locus YDR054C, strain cdc34, stronger effect = lower value 0.976 | locus YDR226W, strain ADK1, stronger effect = lower value 0.969 | locus YDR477W, strain SNF1, stronger effect = lower value 0.946 | locus YER123W, strain YCK3, stronger effect = lower value 0.926 | locus YER133W, strain GLC7, stronger effect = lower value 0.958 | locus YFL009W, strain cdc4, stronger effect = lower value 0.962 | locus YFL029C, strain CAK1, stronger effect = lower value 0.958 | locus YFR003C, strain YPI1, stronger effect = lower value 0.968 | locus YFR019W, strain FAB1, stronger effect = lower value 0.937 | locus YFR028C, strain CDC14, stronger effect = lower value 0.963 | locus YGR040W, strain KSS1, stronger effect = lower value 0.949 | locus YGR052W, strain FMP48, stronger effect = lower value 1.03 | locus YGR092W, strain DBF2, stronger effect = lower value 0.989 | [2] 0.937 | locus YHR079C, strain IRE1, stronger effect = lower value 0.981 | locus YHR082C, strain KSP1, stronger effect = lower value 1.02 | locus YHR205W, strain SCH9, stronger effect = lower value 0.926 | locus YIL147C, strain SLN1, stronger effect = lower value 0.96 | locus YJL095W, strain BCK1, stronger effect = lower value 0.983 | locus YJL128C, strain PBS2, stronger effect = lower value 0.972 | locus YJL157C, strain FAR1, stronger effect = lower value 0.963 | locus YJR016C, strain ILV3, stronger effect = lower value 0.972 | locus YJR066W, strain TOR1 (second series), stronger effect = lower value 0.918 | locus YJR066W, strain TOR1, stronger effect = lower value 0.985 | locus YKL048C, strain ELM1, stronger effect = lower value 0.981 | locus YKL067W, strain YNK1, stronger effect = lower value 0.975 | locus YKL101W, strain HSL1, stronger effect = lower value 0.966 | locus YKL193C, strain SDS22, stronger effect = lower value 0.969 | locus YKL203C, strain TOR2, stronger effect = lower value 0.99 | locus YLR113W, strain HOG1, stronger effect = lower value 0.966 | locus YLR133W, strain CKI1, stronger effect = lower value 0.96 | locus YLR403W, strain SFP1, stronger effect = lower value 0.921 | locus YML070W, strain DAK1, stronger effect = lower value 0.955 | locus YMR001C, strain CDC5, stronger effect = lower value 0.963 | locus YMR205C, strain PFK2 (second series), stronger effect = lower value 0.975 | locus YMR277W, strain FCP1, stronger effect = lower value 0.964 | locus YNL006W, strain LST8, stronger effect = lower value 0.97 | locus YNL020C, strain ARK1, stronger effect = lower value 0.982 | locus YNL161W, strain CBK1, stronger effect = lower value 0.971 | locus YNL183C, strain NPR1, stronger effect = lower value 0.964 | locus YNL207W, strain RIO2, stronger effect = lower value 0.967 | locus YNL222W, strain SSU72, stronger effect = lower value 0.976 | locus YNL307C, strain MCK1 (second series), stronger effect = lower value 0.952 | locus YOL078W, strain AVO1, stronger effect = lower value 0.963 | locus YOL136C, strain PFK27, stronger effect = lower value 0.952 | locus YOR061W, strain CKA2, stronger effect = lower value 0.951 | locus YOR119C, strain RIO1, stronger effect = lower value 0.97 | locus YOR231W, strain MKK1, stronger effect = lower value 0.986 | locus YOR329C, strain SCD5, stronger effect = lower value 0.972 | locus YPL031C, strain PHO85, stronger effect = lower value 0.94 | locus YPL153C, strain RAD53, stronger effect = lower value 0.946 | locus YPL204W, strain HRR25, stronger effect = lower value 0.963 | locus YPL209C, strain IPL1, stronger effect = lower value 0.974 | locus YPL256C, strain CLN2, stronger effect = lower value 0.959 | locus YPR025C, strain CCL1, stronger effect = lower value 0.968 | locus YPR106W, strain ISR1, stronger effect = lower value 0.986 | locus YPR111W, strain DBF20, stronger effect = lower value 0.98 | strain NNK1, stronger effect = lower value 0.993 | strain TSCII, stronger effect = lower value 0.967
